Screen size: about 320,000 compounds; about 8,000 (2.5%) were called active. Cut-off read from the data, not from the text of the source: active = activation above about 47%; inactive = the rest. This excerpt belongs to a sample that is enriched for actives.
Biological target: Aryl hydrocarbon receptor (Homo sapiens) (UniProt P35869)
Experiment: AHR activators, primary screen, cell-based, luminescence, luciferase reporter, human (AID 2796);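 note: 0% = vehicle wells and 100% = reference agonist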
Details: AHR-responsive luciferase reporter cells, at 5 µM, hits give high values

Aryl hydrocarbon receptor (Homo sapiens), sequence (P35869 whole entry, looked up): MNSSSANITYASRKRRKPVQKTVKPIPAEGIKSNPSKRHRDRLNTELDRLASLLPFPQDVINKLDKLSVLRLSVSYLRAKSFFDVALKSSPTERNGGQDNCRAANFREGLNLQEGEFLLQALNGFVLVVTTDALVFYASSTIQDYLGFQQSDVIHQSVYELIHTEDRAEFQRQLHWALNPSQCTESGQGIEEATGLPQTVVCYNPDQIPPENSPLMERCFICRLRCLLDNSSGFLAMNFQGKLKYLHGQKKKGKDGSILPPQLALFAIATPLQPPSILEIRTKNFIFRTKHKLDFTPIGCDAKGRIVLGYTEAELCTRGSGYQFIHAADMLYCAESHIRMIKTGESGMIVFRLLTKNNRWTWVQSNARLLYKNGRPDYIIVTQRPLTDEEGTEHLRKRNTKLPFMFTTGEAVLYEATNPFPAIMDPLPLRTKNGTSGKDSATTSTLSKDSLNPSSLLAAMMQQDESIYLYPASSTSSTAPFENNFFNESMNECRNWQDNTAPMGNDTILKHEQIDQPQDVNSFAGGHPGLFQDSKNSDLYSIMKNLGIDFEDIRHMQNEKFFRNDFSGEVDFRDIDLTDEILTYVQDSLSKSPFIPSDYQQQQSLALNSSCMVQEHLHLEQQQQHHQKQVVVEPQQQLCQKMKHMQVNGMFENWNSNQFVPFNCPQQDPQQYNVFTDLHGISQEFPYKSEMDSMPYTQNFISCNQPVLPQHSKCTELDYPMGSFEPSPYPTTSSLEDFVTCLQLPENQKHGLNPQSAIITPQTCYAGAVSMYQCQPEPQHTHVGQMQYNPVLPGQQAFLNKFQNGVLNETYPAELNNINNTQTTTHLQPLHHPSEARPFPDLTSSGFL

activation, inactive:
O=C(c1ccc(=O)oc1)N1CCC(C(O)(c2ccccc2)c2ccccc2)CC1 0.25%
CC(C(=O)NCCc1ccc(S(N)(=O)=O)cc1)N1C(=O)CC(C)(C)Sc2ccccc21 (stereo unspecified) 1.77%
CNC(=S)NNC(=O)c1oc2nc(-c3ccccc3)cc(-c3ccco3)c2c1N 15.9%
CCCCSc1nnc(-c2ccc(C)cc2)o1 -1.09%
O=S(=O)(NCC1CCCO1)c1cnc(Cl)c(Cl)c1 (stereo unspecified) -2.6%
COc1ccc(C(=O)N2CCN(c3ccc(C(C)=O)cc3F)CC2)cc1S(=O)(=O)NC1CC1 2.09%
COc1cc(C)nc(N2CCCC(C(=O)NCC(C)C)C2)n1 (stereo unspecified) 5.81%
O=C(Cc1c(F)cccc1Cl)Nc1ccc(-n2cnnn2)cc1 0.09%
COc1ccc(Br)cc1C(=O)NC(=S)Nc1cc(-c2nc3ccccc3[nH]2)ccc1C 36.6%
Cc1ccc(/C=C(\C#N)C(=O)Nc2cccc3ncccc23)o1 7%
O=[N+]([O-])c1cccc(C2=NCCS2)c1 0.6%
COc1cccc(C2=CC(=O)C[C@H](c3ccc(OC)c(OC)c3)C2)c1 2.2%
C[N+](C)(CCCCCC[N+](C)(C)CCCN1C(=O)c2cccc3cccc(c23)C1=O)CCCN1C(=O)c2cccc3cccc(c23)C1=O 4.39%
O=C(CCNC(=O)c1ccccc1)Nc1nc2ccccc2s1 24.7%
O=C(Nc1cc(S(=O)(=O)N2CCCCC2)ccc1Cl)C1COc2ccccc2O1 (stereo unspecified) 0.26%
COc1cccc(C(=O)Nc2nc3ccc(S(C)(=O)=O)cc3s2)c1 7.38%
Cn1cccc1C(=O)OCC(=O)NCCc1ccccc1 7.54%
CCCc1cc(=O)oc2c(C)c(OCC(=O)Nc3ccccn3)ccc12 2.02%
Cc1ccc(-n2ncc3c(Nc4cccc(C(=O)O)c4)ncnc32)cc1 -0.95%
Cc1ccccc1NS(=O)(=O)CCCCC(Cl)(Cl)Cl -0.27%
CC(C)NC(=O)CSc1ccccc1C(=O)NCc1ccc2c(c1)OCO2 1.44%
O=C(O)c1cccc(NC(=S)N/N=C/c2c[nH]c3ccccc23)c1 22%
CC(C)CC(=O)c1c[nH]c(C(=O)NCc2ccccc2)c1 5.43%
CCOc1ccccc1CN1CCN(C2CCC2)CC1CCO (stereo unspecified) -2.26%
O=C(COC(=O)C1CCCO1)Nc1nc(-c2ccc(F)cc2)cs1 (stereo unspecified) -1.85%
O=S(=O)(Nc1ccc(Oc2ncccn2)c(Cl)c1)c1ccc(F)cc1 -0.48%
COc1ccc2ccn(C)c2c1 5.22%
O=Cc1c(NCCc2cccc(F)c2)c2ccccc2[nH]c1=O 1.73%
C/C(=N\Nc1ncc(Cl)cc1Cl)c1cccs1 1.11%
CCCn1c(C(O)c2ccc(OCC)cc2)nc2ccccc21 (stereo unspecified) 0.65%
COc1ccc(N(CC(=O)N/N=C/c2cccs2)S(=O)(=O)c2ccc(OC)c(OC)c2)cc1 1.41%
COc1ccc(CCNC(=O)COC(=O)c2ncc(Cl)c(Cl)c2Cl)cc1OC -0.83%
CCCCc1ccc(NS(=O)(=O)c2cccc(C(=O)N3CCCN(C)CC3)c2)cc1 -1.46%
COc1ccc(S(=O)(=O)NC(C)c2ccccc2)cc1C(=O)N1CCCCC1 (stereo unspecified) 2.64%
O=C(COc1ccc([N+](=O)[O-])cc1)Nc1cccc(C(=O)Nc2ccccc2C(=O)O)c1 -3.04%
Cc1cc(NC(=O)/C=C/C(=O)N(c2ccccc2C)C(C(=O)NC2CCCC2)c2ccc(F)cc2)no1 (stereo unspecified) 6.2%
Cc1ccc(CNC(=O)CC2Sc3ccccc3NC2=O)cc1 (stereo unspecified) 4%
COCCNC(=O)CSc1nc2c(n1-c1ccccc1)CCCC2 -0.48%
CCN1C(=O)C(C(=O)NC(C)c2ccccc2)C2CC1(C)Oc1ccccc12 (stereo unspecified) 2.9%
O=C1COc2ccc(C(=O)COC(=O)c3ccccc3Cl)cc2N1 -0.97%
CN1CCC(CN)(N2CCN(c3ccccc3)CC2)CC1 2.54%
CCOC(=O)C1CCN(C(=O)COc2cccc3ccccc23)CC1 6.85%
O=C(Nc1ccc2c(c1)OCO2)c1sc2cc(Cl)ccc2c1Cl 33.1%
N#C/C(=C1/CCCN1)c1ccccn1 0.38%
CCOC(=O)c1cc(NC(=O)c2ccc(Cl)cc2)c(=O)oc1-c1ccccc1 -1.16%
COc1ccc(CCNC(=O)c2ccccc2OCc2ccccc2)cc1 -0.83%
CCC(C)NC(=O)C1CCCN(C(=O)NC2CCCCC2)C1 (stereo unspecified) 2.48%
Cc1c2cnn(-c3ccccc3)c(=O)c2c(C)n1CCCC(=O)N1CCN(C)CC1 -2.09%
CCCCNC(=O)C1CCCNC1=O (stereo unspecified) -1.12%

activation, active:
COc1ccc(-c2sc3ccc(OC)cc3c2C#Cc2ccccn2)cc1 70.4%
O=C(NCCCn1ccnc1)c1cc(Br)c(Br)s1 57.3%
Fc1ccc2nc(Nc3nc4c(s3)CCCC4)sc2c1 49.8%
C#CCSc1nnc(-c2sc3ccccc3c2Cl)o1 89.2%
Cc1cc(/C=C(/C#N)C(=O)Nc2ccc(Cl)cc2)c(C)n1-c1cccnc1 76%
COc1cccc2sc(NNC(=O)c3nc4ccccc4s3)nc12 86.3%
c1ccc(-c2cc(-c3ccccc3)[nH]n2)cc1 65.1%
O=C(CN(c1ccc2c(c1)OCCO2)S(=O)(=O)c1ccccc1)Nc1ccc2c(c1)OCO2 79.1%
CC(C)c1ccc(Nc2ncccc2C#N)cc1 56.8%
O=C(Nc1ccccc1)c1cc2ccccc2[nH]1 160%
CCCCC(=O)Nc1nc(C)c(-c2csc(Nc3ccc(Cl)cc3)n2)s1 49.2%
COc1cccc(OCc2cc(/C=N/NC(=O)c3nc(Cl)c(Cl)c(N)c3Cl)ccc2OC)c1 73.8%

Reference: PubChem BioAssay AID2796 (The Scripps Research Institute Molecular Screening Center, 2010)
